CD40 NFkB inh: CD40 pathway inhibition in BL2 cells; BL2 NF-kB luciferase reporter, CD40L-induced, 4 h; 83,000 compounds, 0.94% hits; inhibition, % at 10 µM; AID 1053188;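 active means mean inhibition of at least 50% with a set share of replicates also reaching that level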
Hits are given with their value; i = inactive; + = active, no number; ! = not confirmed by another sample; [ ] = dose if it differs, or a comment. The full list was thinned out, with hits kept by preference.

SMILES	CD40 NFkB inh
C#C[C@]1(O)CC[C@H]2[C@@H]3CCc4cc(OC5CCCC5)ccc4[C@H]3CC[C@@]21C	52
N#C[C@@H]1[C@H](c2ccc(-c3cccc(F)c3)cc2)[C@@H](CO)N1C(=O)NC1CCCCC1	i
CC(=O)N(C)C[C@@H]1Oc2c(cccc2N(C)C)C(=O)N(C)C[C@@H]1C	i
COc1ccccc1CN(C)C[C@H]1OCc2ccccc2-c2c(n(C)c3ccccc23)C(=O)N([C@H](C)CO)C[C@@H]1C	i
O=C(CN1CCOCC1)N[C@H]1CC[C@@H](CCn2cc(C3CCCC3)nn2)O[C@H]1CO	i
COc1ccc(NC(=O)N(C)C[C@@H]2OCc3ccccc3-c3ccccc3C(=O)N([C@H](C)CO)C[C@@H]2C)cc1	i
COc1ccc(S(=O)(=O)Nc2ccc3c(c2)C(=O)N([C@H](C)CO)C[C@H](C)[C@H](CN(C)Cc2ccc(C(F)(F)F)cc2)OCCCC[C@H](C)O3)cc1	i
O=C(Nc1nccs1)c1cc2c(s1)CCCCC2	92
Cc1ccc(CN2CC(C(=O)Nc3ncc(C)s3)CC2=O)cc1 (stereo not given)	78
C[C@H](CO)N1C[C@H](C)[C@@H](CN(C)Cc2cccc(F)c2)OCc2ccccc2-c2c(n(C)c3ccccc23)C1=O	i
C[C@@H]1CN([C@H](C)CO)C(=O)c2cccc(NC(=O)CCCCCC(=O)Nc3ccccc3N)c2O[C@@H]1CN(C)Cc1ccc(Cl)c(Cl)c1	i
c1ccc2c(c1)oc1c(Nc3ccc4c(c3)OCCO4)ncnc12	i
C[C@@H]1CCCCO[C@@H](CN(C)Cc2ccc(Cl)c(Cl)c2)[C@@H](C)CN([C@H](C)CO)C(=O)c2cc(NS(=O)(=O)c3cccs3)ccc2O1	i
CC(C)[C@H]1C(=O)N[C@@H](c2ccc3c(c2)OCO3)CC=CC[C@H](C)Oc2ccccc2C(=O)N1C (mixture of isomers)	i
CO[C@@H]1CN(C)C(=O)c2cc(NC(=O)C3CC3)ccc2OC[C@H](C)N(C(=O)C2CCOCC2)C[C@@H]1C	i
COc1ccc(NC(=O)N2C[C@@H]3N[C@H](C2)C3c2ccc(-c3cncnc3)cc2)cc1 (stereo not given in full)	i
C/C=C/c1cnc2c(c1)C(=O)N([C@@H](C)CO)C[C@@H](C)[C@H](CN(C)CC1CCOCC1)O2	i
N#Cc1ccccc1COC(=O)c1cc(S(=O)(=O)N2CCOCC2)ccc1F	i
C[C@H]1CN([C@@H](C)CO)C(=O)c2c(c3ccccc3n2C)-c2ccccc2CO[C@@H]1CN(C)Cc1ccccc1C(F)(F)F	i
CCCNC(=O)N1CC2(C1)CN(C(=O)Nc1ccc(F)cc1)[C@@H](CO)c1[nH]c3cc(OC)ccc3c12	i
O=C1CC(c2ccco2)Sc2nc3ccccc3n21 (stereo not given)	i
CNC[C@@H]1Oc2ccc(NS(C)(=O)=O)cc2C(=O)N(C)C[C@H]1C	i
O=C(Nc1cc(F)ccc1F)N1C[C@H]2[C@@H](c3ccccc31)[C@@H](CO)N2Cc1cccnc1	i
O=C(OCC(=O)N1CCCC1=O)c1cc(S(=O)(=O)N2CCOCC2)ccc1F	i
O=C(C1CCC1)N1CCc2cc(S(=O)(=O)N3CCCCC3)ccc21	+
SMILES	CD40 NFkB inh
O=C(Cc1ccncc1)Nc1ccc2c(c1)[C@@H]1C[C@H](CC(=O)NC3CCCC3)O[C@H](CO)[C@@H]1O2	i
C[C@H]1CN([C@@H](C)CO)C(=O)c2c(c3ccccc3n2C)-c2ccccc2CO[C@@H]1CN(C)C(=O)c1ccncc1	i
CN(C)C(=O)c1cccc(-c2ccc([C@H]3[C@H](CO)N4C(=O)CN(C(=O)C5CCCC5)C[C@@H]34)cc2)c1	i
CCS(=O)(=O)Nc1ccc2c(c1)C(=O)N(C)[C@@H]1CC[C@H](CC(=O)N[C@@H]3CCN(Cc4ccccc4)C3)O[C@@H]1CO2	i
O=C(c1cccc(F)c1)N1C[C@H]2[C@@H](c3ccccc31)[C@@H](CO)N2C(=O)c1cccc(F)c1	i
C[C@H](CO)N1C[C@H](C)[C@H](CN(C)Cc2ccccc2)OCc2ccccc2-c2ccccc2C1=O	i
COC(=O)c1ccccc1NC1=C/C(=N\S(=O)(=O)c2cccs2)c2ccccc2C1=O	33
Cc1cc(C)cc(N2C(=O)CC(Sc3nnnn3-c3ccccc3)C2=O)c1 (stereo not given)	99
CC(C)NC(=O)N1C[C@@H]2C(c3ccccc3)[C@H](C1)N2Cc1ccc(F)cc1 (stereo not given in full)	i
COc1cccc(NC(=O)N2[C@@H]3CNC[C@H]2C3c2ccc(-c3ccccc3)cc2)c1 (stereo not given in full)	i
O=C(CN1CCN(Cc2ccccc2Cl)C1=O)NC1CCCCCCC1	i
C[C@H]1CN(C)C(=O)c2cccc(NS(C)(=O)=O)c2O[C@@H]1CN(C)C	i
S=C(CSc1ccccc1)Nc1cccc2ccccc12	i
COc1ccccc1NC(=O)N(C)C[C@@H]1OCc2ccccc2-c2c(n(C)c3ccccc23)C(=O)N([C@H](C)CO)C[C@H]1C	i
C/C=C/c1ccc([C@H]2[C@@H](CN(C)C(C)=O)N(C(=O)NCCC)[C@H]2CO)cc1	i
Cc1ccc(Cn2c(C)c3cnn(CC(=O)NC4CCCC4)c(=O)c3c2C)cc1	i
CCOc1ccc(CCNC(=O)C2CC(=O)N(Cc3ccc(C)cc3)C2)cc1OCC (stereo not given)	i
COc1cccc(S(=O)(=O)N2CC[C@@H]3[C@H](CO)Nc4ccc(C#Cc5ccccc5)cc4[C@@H]32)c1	i
COc1ccc(NC(=O)N2C[C@@H]3N[C@H](C2)[C@@H]3c2ccc(-c3ccc(OC)cc3)cc2)cc1	63
C[C@@H]1CN([C@H](C)CO)C(=O)Cc2cc(NS(=O)(=O)c3ccc(F)cc3)ccc2O[C@H]1CN(C)Cc1ccc(C(F)(F)F)cc1	56
Clc1ccccc1/C=C/c1nc(-c2ccccn2)no1	96
COc1ccc(/C=N/NC(=O)CCn2cnc3ccccc32)cc1	i
O=C1C=C(c2c(O)ccc3ccccc23)c2ccccc2C1=O	73
O=C(Nc1ccc(C(F)(F)F)cc1)Nc1ccc2c(c1)[C@H]1C[C@@H](CC(=O)N3CCc4ccccc4C3)O[C@H](CO)[C@H]1O2	50[25 µM]
COc1ccc(-c2cc(=O)c3c(C)cc(O)cc3o2)cc1	i
SMILES	CD40 NFkB inh
CCC(=O)N1[C@@H](CO)[C@@H](c2ccccc2)C12CN(Cc1ccccc1Cl)C2	i
O=C(Nc1ccc(F)cc1)N1CC(=O)N2[C@H](CO)[C@@H](c3ccc(C#Cc4cccnc4)cc3)[C@@H]2C1	i
CC(C)C#Cc1ccc([C@@H]2[C@@H](CO)N3C(=O)CN(C(=O)NC4CCCCC4)C[C@H]23)cc1	i
C#C[C@]1(O)CC[C@H]2[C@@H]3CCc4cc(OC)ccc4[C@H]3CC[C@@]21C	i
CC(C)NC(=O)N1CC(=O)N2[C@@H](CO)[C@H](c3ccc(/C=C/c4ccccc4)cc3)[C@@H]2C1	i
C[C@@H]1CCCCO[C@@H](CN(C)Cc2ccc(C(F)(F)F)cc2)[C@H](C)CN([C@H](C)CO)C(=O)c2cc(NC(=O)Nc3cccc4ccccc34)ccc2O1	i
CCCc1cn(CC[C@H]2CC[C@@H](NC(=O)C3CCCC3)[C@@H](CO)O2)nn1	i
O=C(NC1CCC1)[C@H]1[C@H](CO)[C@H]2Cn3c(ccc(-c4ccncc4)c3=O)[C@@H]1N2Cc1cocn1	i
CN1C(=O)c2cc(NC(=O)C3CC3)ccc2OC[C@@H]2O[C@@H](CC(=O)NCCc3ccncc3)CC[C@H]21	i
COc1cccc(NC(=O)N2[C@@H]3CNC[C@H]2C3c2ccc(/C=C/c3ccccc3)cc2)c1 (stereo not given in full)	60!
Oc1ccccc1-c1cc(-c2ccc3c(c2)OCCO3)n[nH]1	54
CN(C)C(=O)c1cccc(-c2cnc3c(NC=O)cc(-c4cccc(C(F)(F)F)c4)cn23)c1	65
O=C(Cc1ccncc1)Nc1ccc2c(c1)[C@@H]1C[C@@H](CC(=O)N3CCc4ccccc4C3)O[C@H](CO)[C@@H]1O2	i
COc1ccc(CN(C)C[C@H]2Oc3ccc(NS(=O)(=O)c4ccc(Cl)cc4)cc3CC(=O)N([C@@H](C)CO)C[C@@H]2C)cc1	i
CCCNC(=O)N1[C@H](CO)[C@H](c2ccc(C3=CCCCC3)cc2)[C@H]1CNC(C)C	i
O=C(Nn1cnnc1)c1cc2c(s1)CCCC2	i
CCS(=O)(=O)Nc1ccc(NC(C)=O)cc1	i

Source: PubChem BioAssay
